The record followed here is PubChem BioAssay.

A short description of test [1]: antimalarial activity against Dd2 strain (AID 2302;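 active = growth inhibition above 50% at the single 2 µM test dose, taken to imply half-maximal potency below 2 µM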;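 note: 0% = DMSO untreated growth and 100% = chloroquine plus artemisinin killed control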). The conditions noted are these: P. falciparum Dd2 in RBCs, LDH growth readout, 72 h; at 2 µM; stronger effect = higher value.
Test [2] can be described thus: human hepatoma cell viability loss – ATP luminescence, cytotoxicity control for P. falciparum antimalarial project, primary screen (AID 2303;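 active = inhibition above 50%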;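 note: 0% = DMSO wells and 100% = digitonin-killed cells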). The conditions noted are these: HepG2 viability, 24-48 h, at 10 µM, stronger effect = higher value.
Test [3] has as its target L-lactate dehydrogenase (Plasmodium falciparum (isolate CDC / Honduras)) (UniProt Q27743). In words: PfLDH activity inhibition – cell lysate, 3D7 strain, counter-screen for P. falciparum growth inhibition project (AID 2304).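 Note: 0% = vehicle and 100% = reference inhibitor.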 Conditions: P. falciparum 3D7 crude extract, LDH APAD/NBT absorbance; at 2 µM; stronger effect = higher value. Background: A counterscreen serves to expose hits that act by an unwanted route or on another target.

Test [4] in a line: inhibition of 3D7 malaria parasite growth – strain 3D7 (AID 2306).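 Note: 0% = DMSO wells and 100% = chloroquine plus artemisinin control wells.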 Conditions: P. falciparum 3D7 erythrocytic growth, LDH absorbance, 72 h; at 2 µM; stronger effect = higher value.
For test [5], the target named is Calcium-dependent protein kinase 1 (Plasmodium falciparum (isolate 3D7)) (UniProt P62344). Description: PfCDPK1 kinase inhibitors, biochemical, TCAMS library (AID 1159585; cut-off not given, nearly all actives have IC50 up to about 0.98 µM;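 note: inhibitors leave more ATP so luminescence rises with inhibition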). The conditions noted are these: recombinant PfCDPK1, Kinase-Glo ATP depletion luminescence. (Kinase-Glo measures the ATP left after a reaction by luminescence.)
Sequence of Calcium-dependent protein kinase 1 (Plasmodium falciparum (isolate 3D7)) (P62344 whole entry, looked up): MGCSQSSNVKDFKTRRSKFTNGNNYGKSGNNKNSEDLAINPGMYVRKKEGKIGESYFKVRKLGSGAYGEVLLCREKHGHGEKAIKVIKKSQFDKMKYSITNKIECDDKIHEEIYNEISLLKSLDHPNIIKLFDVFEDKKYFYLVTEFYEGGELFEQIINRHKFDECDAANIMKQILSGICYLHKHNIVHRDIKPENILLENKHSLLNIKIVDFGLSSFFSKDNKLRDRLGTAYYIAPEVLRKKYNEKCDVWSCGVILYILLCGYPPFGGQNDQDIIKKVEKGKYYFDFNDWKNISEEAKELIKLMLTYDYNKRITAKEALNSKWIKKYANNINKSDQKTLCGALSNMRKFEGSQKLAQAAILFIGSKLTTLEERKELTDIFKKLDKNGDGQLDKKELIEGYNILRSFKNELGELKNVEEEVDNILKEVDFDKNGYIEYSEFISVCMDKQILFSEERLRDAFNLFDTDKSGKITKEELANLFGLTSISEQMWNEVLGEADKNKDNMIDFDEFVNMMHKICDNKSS
In test [6] the target is Plasmodium falciparum protein kinase 6 (PK6, PF3D7_1337100) (UniProt Q8IDW1). In words: PfPK6 kinase inhibitors, biochemical, TCAMS library (AID 1159586). The conditions noted are these: recombinant PfPK6, Kinase-Glo ATP depletion luminescence.
Sequence of Plasmodium falciparum protein kinase 6 (PK6, PF3D7_1337100) (Q8IDW1 1-305): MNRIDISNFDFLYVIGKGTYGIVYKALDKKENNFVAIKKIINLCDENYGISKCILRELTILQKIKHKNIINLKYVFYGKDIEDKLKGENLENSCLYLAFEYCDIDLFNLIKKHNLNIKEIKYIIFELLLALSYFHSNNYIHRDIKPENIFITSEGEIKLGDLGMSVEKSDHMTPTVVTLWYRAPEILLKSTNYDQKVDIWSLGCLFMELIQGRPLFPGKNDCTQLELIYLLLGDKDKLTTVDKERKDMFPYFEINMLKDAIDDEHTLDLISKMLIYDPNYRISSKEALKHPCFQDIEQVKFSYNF
Test [7] concerns the target Protein kinase 7 (PK7), Plasmodium falciparum 3D7 (PF3D7_0213400) (UniProt Q7YTF7). In words: inhibition of Plasmodium PK7 catalytic activity – biochemical, TCAMS antimalarial set, Kinase-Glo luminescence (AID 1159587). The conditions noted are these: recombinant PfPK7, Kinase-Glo ATP depletion luminescence.
Test [8] addresses Calcium-dependent protein kinase 4 (Plasmodium falciparum (isolate 3D7)) (UniProt Q8IBS5). In words: PfCDPK4 kinase inhibitors, biochemical, TCAMS library (AID 1159588; cut-off not given, nearly all actives have IC50 up to about 0.91 µM). The conditions noted are these: recombinant PfCDPK4, Kinase-Glo ATP depletion luminescence.

By inhibition is commonly meant the change of the read-out against control, counted positive when it falls.

Values without a mark were called inactive. For some of these results: Entries with a potency or affinity are not part of this list. The source made the active and inactive calls. Unless noted, the rule behind the calls is not given here.

Sequence of Protein kinase 7 (PK7), Plasmodium falciparum 3D7 (PF3D7_0213400) (Q7YTF7 1-343): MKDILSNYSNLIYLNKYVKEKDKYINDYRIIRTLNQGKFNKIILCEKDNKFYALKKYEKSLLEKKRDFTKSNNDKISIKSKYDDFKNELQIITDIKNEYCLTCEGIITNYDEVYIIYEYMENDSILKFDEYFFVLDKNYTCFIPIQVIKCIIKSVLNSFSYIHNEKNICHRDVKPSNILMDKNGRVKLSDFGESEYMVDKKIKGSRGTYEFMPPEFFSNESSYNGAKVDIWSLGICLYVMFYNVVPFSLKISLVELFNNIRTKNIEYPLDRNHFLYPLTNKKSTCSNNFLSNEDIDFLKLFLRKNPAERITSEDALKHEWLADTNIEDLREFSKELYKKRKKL
Sequence of L-lactate dehydrogenase (Plasmodium falciparum (isolate CDC / Honduras)) (Q27743 whole entry, looked up): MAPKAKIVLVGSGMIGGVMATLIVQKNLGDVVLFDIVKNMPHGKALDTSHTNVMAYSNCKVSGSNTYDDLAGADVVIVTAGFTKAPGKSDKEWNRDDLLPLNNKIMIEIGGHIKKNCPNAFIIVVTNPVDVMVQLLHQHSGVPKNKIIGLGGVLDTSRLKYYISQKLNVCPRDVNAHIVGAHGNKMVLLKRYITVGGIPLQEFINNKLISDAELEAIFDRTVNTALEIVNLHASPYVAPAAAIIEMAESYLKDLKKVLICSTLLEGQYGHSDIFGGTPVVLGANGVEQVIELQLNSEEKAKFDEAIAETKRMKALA
Sequence of Calcium-dependent protein kinase 4 (Plasmodium falciparum (isolate 3D7)) (Q8IBS5 whole entry, looked up): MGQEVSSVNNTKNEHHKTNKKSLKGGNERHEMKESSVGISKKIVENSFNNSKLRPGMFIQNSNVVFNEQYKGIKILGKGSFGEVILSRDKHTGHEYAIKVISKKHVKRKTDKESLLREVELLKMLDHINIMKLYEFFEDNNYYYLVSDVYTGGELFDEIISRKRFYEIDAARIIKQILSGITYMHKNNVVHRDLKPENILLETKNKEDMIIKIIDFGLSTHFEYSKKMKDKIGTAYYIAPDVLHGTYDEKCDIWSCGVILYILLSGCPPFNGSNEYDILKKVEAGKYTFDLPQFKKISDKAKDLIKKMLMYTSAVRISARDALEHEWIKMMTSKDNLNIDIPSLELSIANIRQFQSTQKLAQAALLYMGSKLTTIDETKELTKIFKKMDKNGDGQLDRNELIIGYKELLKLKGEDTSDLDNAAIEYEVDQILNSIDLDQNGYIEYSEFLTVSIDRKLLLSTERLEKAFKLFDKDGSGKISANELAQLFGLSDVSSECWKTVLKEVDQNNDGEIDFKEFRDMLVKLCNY

As to `N#Cc1cccc(Nc2nccc(NCC(O)c3cccc(C(F)(F)F)c3)n2)c1` (stereo not given), the values for the growth inhibition in test [1] and in test [4] were 84% (active) and 99% (active), respectively. The inhibition in test [2] was 4%; in test [3], -3%. The outcome in test [5], in test [6], in test [7] and in test [8] was inactive.

As to `CN(C)Cc1ccc(-c2ccc(NC(=O)c3ccc4c(=O)n(Cc5ccccc5)cnc4c3)cc2)cc1`, the growth inhibition in test [1] is 39%; in test [4], 100% (active). Moreover, the inhibition in test [2] was 94% (active); in test [3], -2%. Moreover, the result in test [5], in test [6], in test [7] and in test [8] was inactive.

As for `Nc1c(Cl)cc(C(O)CNCCCCCOCCCc2ccc(O)c3ncccc23)cc1Cl` (stereo not given), the growth inhibition is 12% in test [1] and 90% (active) in test [4]. The inhibition is 65% (active) in test [2] and -4% in test [3]. The outcome in test [5], in test [6], in test [7] and in test [8] was inactive.

As for `Cc1cc(N2CCCC2)nc(Nc2ccc(NC(=O)C3CCCC3)cc2)n1`, the growth inhibition in test [1] was 81% (active); in test [4], 102% (active). Moreover, the inhibition in test [2] is 27%; in test [3] it was 1%. The result in test [5], in test [6], in test [7] and in test [8] was inactive.

`CCN(CC)CCN(CCCc1ccc(-c2ccc(C(F)(F)F)cc2)cc1)C(=O)Cn1c(CCc2cccc(F)c2F)nc(=O)c2ccccc21`: the growth inhibition in test [1] is 49%; in test [4], 101% (active). Further, the inhibition in test [2] was 37%; in test [3], 3%. Further, the result in test [5], in test [6], in test [7] and in test [8] was inactive.

As to `Clc1ccccc1C=NNc1ccnc2ccccc12`, the growth inhibition in test [1] is 50% (active); in test [4], 100% (active). In addition, the inhibition in test [2] is 25%; in test [3], -3%. Besides, the result in test [5], in test [6], in test [7] and in test [8] was inactive.

In the case of `O=C(Cc1cccc(Cl)c1)Nc1cccc(-c2c[nH]c3nc(Nc4cccc(OCc5ccccc5)c4)ncc23)c1`, the growth inhibition is 56% (active) in test [1] and 100% (active) in test [4]. For the same compound, the inhibition in test [2] and in test [3] was -1% in each case. For the same compound, the result in test [5], in test [6], in test [7] and in test [8] was inactive.

Consider `Oc1ccc(-c2ccccc2)cc1CNC1CCCCC1`, for which the growth inhibition was 100% (active) in test [1] and 95% (active) in test [4]. For the same compound, the inhibition is 24% in test [2] and -3% in test [3]. Further, the outcome in test [5], in test [6], in test [7] and in test [8] was inactive.

As to `FC(F)(F)c1ccc(N2CCCN(Cc3cccc(-c4ccccc4CNCc4ccc5c(c4)OCO5)c3)CC2)nc1`, the growth inhibition was 11% in test [1] and 87% (active) in test [4]. Moreover, the inhibition in test [2] was 23%; in test [3], 3%. Also, the result in test [5], in test [6], in test [7] and in test [8] was inactive.

As to `O=C(Nc1nccs1)c1cc(-c2cccnc2)nc2ccc(Br)cc12`, the results for the growth inhibition in test [1] and in test [4] were 79% (active) and 100% (active), respectively. In addition, the inhibition was 7% in test [2] and 5% in test [3]. Also, the outcome in test [5], in test [6], in test [7] and in test [8] was inactive.

As for `Cc1ccc(O)c(-c2cc(C(=O)Nc3ccc(S(=O)(=O)N4CCCCC4)cc3)[nH]n2)c1`, the growth inhibition in test [1] was 98% (active); in test [4], 94% (active). Further, the inhibition in test [2] is 31%; in test [3], -4%. For the same compound, the result in test [5], in test [6], in test [7] and in test [8] was inactive.

`CC(C)(C)NCCN(Cc1ccc(-c2ccc(C(F)(F)F)cc2)cc1)C(=O)Cn1c(SCc2ccc(F)cc2)nc(=O)c2c1CCC2`: the growth inhibition in test [1] was 84% (active); in test [4], 97% (active). For the same compound, the inhibition is 64% (active) in test [2] and 0% in test [3]. The outcome in test [5], in test [6], in test [7] and in test [8] was inactive.

Regarding `NC(=O)c1c(Cl)nc2ccccc2c1Cl`, the figures for the growth inhibition in test [1] and in test [4] were -2% and 91% (active), respectively. The inhibition in test [2] is 2%; in test [3] it was -2%. The result in test [5], in test [6], in test [7] and in test [8] was inactive.

As to `C(=Cc1ccccc1)C=NNc1ccnc2ccccc12`, the growth inhibition in test [1] and in test [4] was 100% (active) throughout. The inhibition is 24% in test [2] and 5% in test [3]. Also, the result in test [5], in test [6], in test [7] and in test [8] was inactive.

`O=C(Nc1ccc(SC(F)(F)F)cc1)Nc1ccnc2ccccc12`: the growth inhibition in test [1] was 42%; in test [4], 95% (active). Also, the inhibition in test [2] is 26%; in test [3], -2%. For the same compound, the outcome in test [5], in test [6], in test [7] and in test [8] was inactive.

Take `COc1ccc(C2CC(c3ccccc3)=NN2C(=O)c2ccc(Br)o2)cc1` (stereo not given): the growth inhibition in test [1] is 45%; in test [4], 96% (active). Moreover, the inhibition in test [2] was 6%; in test [3], -6%. In addition, the result in test [5], in test [6], in test [7] and in test [8] was inactive.

As for `COc1cccc2cc(C(=O)N[C@@H](CC(C)C)C(=O)N[C@H](/C=N/N3CCOC3=O)CC(C)C)oc12`, the growth inhibition in test [1] is 72% (active); in test [4], 90% (active). The figures for the inhibition in test [2] and in test [3] were 4% and -2%, respectively. The outcome in test [5], in test [6], in test [7] and in test [8] was inactive.

As for `CCN1CCC(N(Cc2ccc(-c3ccc(C(F)(F)F)cc3)cc2)C(=O)Cn2c(SCc3ccc(F)cc3)nc(=O)c3c2CCC3)CC1`, the growth inhibition in test [1] was 96% (active); in test [4] it was 90% (active). Besides, the values for the inhibition in test [2] and in test [3] were 46% and 2%, respectively. The result in test [5], in test [6], in test [7] and in test [8] was inactive.

In the case of `Cc1cc(NC(=O)c2ccsc2)ccc1OC1CCN(Cc2ccc(F)cc2)CC1`, the growth inhibition was 47% in test [1] and 83% (active) in test [4]. The inhibition in test [2] was 9%; in test [3], -2%. For the same compound, the outcome in test [5], in test [6], in test [7] and in test [8] was inactive.

On to `N#Cc1ccc(N[C@@H](CC2CCCCC2)C(=O)NCc2cc(Cl)cc(Cl)c2)c2ccccc12`, for which the results for the growth inhibition in test [1] and in test [4] were 88% (active) and 94% (active), respectively. The inhibition was 34% in test [2] and 0% in test [3]. For the same compound, the result in test [5], in test [6], in test [7] and in test [8] was inactive.
